In PubChem BioAssay (NCI):
This is part of a sample that, as a whole, favours compounds with a hit. Of some 79,000 tested, about 15% had one in any assay. Activity calls are given as the source filed them. Rule as the data show it: active = growth inhibition above about 70%; inactive = the rest.

Columns and labels:
[1] = NCI Yeast Anticancer Drug Screen. Data for the rad52 strain (AID 147);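 also: 0% = growth of vehicle-treated control cultures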; conditions: S. cerevisiae rad52 mutant growth inhibition, stronger effect = higher value
Outline: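 Yeast strain carrying a DNA damage repair alteration was exposed to test compounds. Growth inhibition was measured relative to vehicle-treated controls.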

[2] = NCI Yeast Anticancer Drug Screen. Data for the wt1 strain (AID 149);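 also: 0% = growth of vehicle-treated wt1 cultures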; conditions: S. cerevisiae wt1 strain (SPY 50644) growth inhibition, stronger effect = higher value
Outline: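 Readout: yeast growth inhibition, normalised to vehicle controls, in the wt1 strain exposed to test compounds.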

[3] = NCI Yeast Anticancer Drug Screen. Data for the rad50EPP+ strain (AID 151);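 also: 0% = growth of vehicle-treated control cultures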; conditions: S. cerevisiae rad50 mutant strain, stronger effect = higher value
Outline: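 Yeast strain carrying rad50 alteration (rad50EPP+) exposed to compounds; growth inhibition measured relative to vehicle-treated controls.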

[4] = NCI Yeast Anticancer Drug Screen. Data for the mgt1 strain (AID 153); conditions: S. cerevisiae mgt1 mutant growth inhibition, stronger effect = higher value
Outline: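 Yeast mgt1 strain (DNA repair/cell-cycle alteration panel) exposed to compounds; growth inhibition measured relative to vehicle-treated controls.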

[5] = NCI Yeast Anticancer Drug Screen. Data for the rad50 strain (AID 155);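 also: 0% = growth of vehicle-only cultures of the same strain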; conditions: S. cerevisiae rad50 strain growth inhibition, stronger effect = higher value
Outline: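 Compounds were tested on a yeast strain with an engineered DNA damage repair alteration; the reported value is growth inhibition normalised to vehicle treatment.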

[6] = NCI Yeast Anticancer Drug Screen. Data for the mec2-1 strain (AID 157); conditions: S. cerevisiae mec2-1 strain, stronger effect = higher value
Outline: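 mec2-1 yeast strain, carrying an alteration in DNA damage repair or cell cycle control, was exposed to compounds; growth inhibition was measured relative to vehicle-treated controls.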

[7] = NCI Yeast Anticancer Drug Screen. Data for the rad14 strain (AID 159);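 also: 0% = growth of vehicle-treated control cultures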; conditions: S. cerevisiae rad14 strain growth inhibition, stronger effect = higher value
Outline: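 Compound-treated yeast with a defined DNA-repair lesion; growth inhibition normalised to vehicle-treated cultures.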

[8] = NCI Yeast Anticancer Drug Screen. Data for the sgs1 mgt1 strain (AID 161);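 also: 0% = growth of cultures given vehicle only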; conditions: S. cerevisiae sgs1 mgt1 strain, stronger effect = higher value
Outline: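 Compounds are added to genetically altered yeast, and growth is compared with cultures given vehicle alone to give percent inhibition.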

[9] = NCI Yeast Anticancer Drug Screen. Data for the CLN2oe strain (AID 163);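 also: 0% = growth of vehicle-only control cultures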; conditions: S. cerevisiae CLN2oe strain, stronger effect = higher value
Outline: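 Yeast cells carrying a defined cell-cycle control alteration were exposed to test compounds. Growth inhibition was scored against vehicle-treated control cultures.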

[10] = NCI Yeast Anticancer Drug Screen. Data for the cln2 rad14 strain (AID 165);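 also: 0% = growth equal to vehicle treated cultures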; conditions: S. cerevisiae cln2 rad14 strain, stronger effect = higher value
Outline: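 Yeast carrying cln2 and rad14 alterations (cell cycle control and DNA damage repair) were exposed to compounds. Growth inhibition was measured against vehicle-treated controls.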

[11] = NCI Yeast Anticancer Drug Screen. Data for the bub3 strain (AID 167); conditions: S. cerevisiae bub3 mutant strain, stronger effect = higher value
Outline: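 Growth of a checkpoint-deficient yeast mutant is measured after compound exposure. Values represent inhibition relative to vehicle.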

[12] = NCI Yeast Anticancer Drug Screen. Data for the wt2 strain (AID 169);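 also: 0% = growth of vehicle-treated yeast cultures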; conditions: S. cerevisiae wt2 strain growth inhibition, stronger effect = higher value
Outline: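 Yeast cells were exposed to test compounds, and growth inhibition was measured relative to vehicle-treated controls.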

[13] = NCI Yeast Anticancer Drug Screen. Data for the mlh1 strain (AID 171);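 also: 0% = growth of vehicle-treated control cultures of the same strain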; conditions: S. cerevisiae mlh1 strain growth inhibition, stronger effect = higher value
Outline: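 Yeast carrying a defined genetic alteration in DNA damage repair or cell cycle control were exposed to test compounds. Growth inhibition was measured relative to vehicle-treated controls.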

[14] = NCI Yeast Anticancer Drug Screen. Data for the sgs1 strain (AID 173);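 also: 0% = growth of vehicle-only control cultures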; conditions: S. cerevisiae sgs1 mutant, stronger effect = higher value
Outline: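 Yeast mutant strains carrying defined defects in DNA damage repair or cell cycle control were exposed to test compounds. Growth inhibition was scored against vehicle-treated controls.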

[15] = NCI Yeast Anticancer Drug Screen. Data for the mlh1 rad18 strain (AID 175); conditions: S. cerevisiae mlh1 rad18 strain growth inhibition, stronger effect = higher value
Outline: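 Growth inhibition of the yeast strain was measured after compound exposure and expressed relative to vehicle-treated controls. The strain carries defined defects in DNA damage repair.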

[16] = NCI Yeast Anticancer Drug Screen. Data for the rad18 strain (AID 177); conditions: S. cerevisiae rad18 mutant growth inhibition, stronger effect = higher value
Outline: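 Yeast carrying a defined DNA damage repair alteration were exposed to compounds. Growth inhibition was expressed relative to vehicle-treated controls.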

[17] = at 5.0 µM (retest, dose inferred, filed as 0.5)
[18] = at 50.0 µM (retest, dose inferred, filed as 5.0)

Measured: growth inhibition

OC1(c2ccccc2)CSC2=Nc3ccccc3C3CCN1N23 (stereo not drawn)
inactive: [1]; at 1.2 µM -41% | [1]; at 3.7 µM -50% | [1]; at 11.0 µM -45% | [1]; at 33.0 µM -29% | [2]; at 1.2 µM -82% | [2]; at 3.7 µM -83% | [2]; at 11.0 µM -89% | [2]; at 33.0 µM -33% | [3]; at 1.2 µM -29% | [3]; at 3.7 µM -40% | [3]; at 11.0 µM -47% | [3]; at 33.0 µM -22% | [3]; at 100.0 µM 66% | [4]; at 1.2 µM -45% | [4]; at 3.7 µM -43% | [4]; at 11.0 µM -38% | [4]; at 33.0 µM 57% | [5]; at 1.2 µM -66% | [5]; at 3.7 µM -75% | [5]; [17] 24% | [5]; at 11.0 µM -61% | [5]; at 33.0 µM -20% | [5]; [18] 47% | [5]; at 50.0 µM 51.5% | [6]; at 1.2 µM -86% | [6]; at 3.7 µM -71% | [6]; [17] 12% | [6]; at 11.0 µM -91% | [6]; at 33.0 µM -21% | [6]; [18] 40% | [6]; at 50.0 µM 43.7% | [7]; at 1.2 µM -51% | [7]; at 3.7 µM -32% | [7]; at 11.0 µM -36% | [7]; at 33.0 µM 13% | [8]; [17] 27% | [8]; [18] 51% | [9]; at 1.2 µM -23% | [9]; at 3.7 µM -16% | [9]; at 11.0 µM -46% | [9]; at 33.0 µM 2% | [10]; [17] 25% | [10]; [18] 40% | [10]; at 50.0 µM 16.4% | [11]; at 1.2 µM -56% | [11]; at 3.7 µM -54% | [11]; [17] 19% | [11]; at 11.0 µM -43% | [11]; at 33.0 µM 58% | [11]; [18] 11% | [12]; at 1.2 µM -47% | [12]; at 3.7 µM -39% | [12]; at 11.0 µM -34% | [12]; at 33.0 µM -1% | [13]; at 1.2 µM -81% | [13]; at 3.7 µM -100% | [13]; at 11.0 µM -63% | [13]; at 33.0 µM 58% | [14]; at 1.2 µM -23% | [14]; at 3.7 µM -55% | [14]; at 11.0 µM -42% | [14]; at 33.0 µM 18% | [15]; [17] 23% | [16]; at 1.2 µM -65% | [16]; at 3.7 µM -55% | [16]; at 11.0 µM -70% | [16]; at 33.0 µM -21%
active: [1]; at 100.0 µM 91% | [2]; at 100.0 µM 95% | [4]; at 100.0 µM 94% | [5]; at 100.0 µM 92% | [6]; at 100.0 µM 93% | [7]; at 100.0 µM 94% | [8]; at 50.0 µM 80.2% | [9]; at 100.0 µM 93% | [11]; at 50.0 µM 73.7% | [11]; at 100.0 µM 91% | [12]; at 100.0 µM 94% | [13]; at 100.0 µM 93% | [14]; at 100.0 µM 94% | [15]; [18] 78% | [15]; at 50.0 µM 80.7% | [16]; at 100.0 µM 92%
